Screens deposited in PubChem by several laboratories.
PREPL inhibitor = human PREPL enzyme inhibition; Q4J6C6; recombinant PREPL, fluorescence polarization activity-based probe; inhibition, % at 5.96 µM; actives 0.68% (n = 320,000); in the data active = inhibition above about 43%;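 note: 0% = enzyme with DMSO and 100% = wells lacking enzyme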
Target sequence (Q4J6C6 whole entry, looked up): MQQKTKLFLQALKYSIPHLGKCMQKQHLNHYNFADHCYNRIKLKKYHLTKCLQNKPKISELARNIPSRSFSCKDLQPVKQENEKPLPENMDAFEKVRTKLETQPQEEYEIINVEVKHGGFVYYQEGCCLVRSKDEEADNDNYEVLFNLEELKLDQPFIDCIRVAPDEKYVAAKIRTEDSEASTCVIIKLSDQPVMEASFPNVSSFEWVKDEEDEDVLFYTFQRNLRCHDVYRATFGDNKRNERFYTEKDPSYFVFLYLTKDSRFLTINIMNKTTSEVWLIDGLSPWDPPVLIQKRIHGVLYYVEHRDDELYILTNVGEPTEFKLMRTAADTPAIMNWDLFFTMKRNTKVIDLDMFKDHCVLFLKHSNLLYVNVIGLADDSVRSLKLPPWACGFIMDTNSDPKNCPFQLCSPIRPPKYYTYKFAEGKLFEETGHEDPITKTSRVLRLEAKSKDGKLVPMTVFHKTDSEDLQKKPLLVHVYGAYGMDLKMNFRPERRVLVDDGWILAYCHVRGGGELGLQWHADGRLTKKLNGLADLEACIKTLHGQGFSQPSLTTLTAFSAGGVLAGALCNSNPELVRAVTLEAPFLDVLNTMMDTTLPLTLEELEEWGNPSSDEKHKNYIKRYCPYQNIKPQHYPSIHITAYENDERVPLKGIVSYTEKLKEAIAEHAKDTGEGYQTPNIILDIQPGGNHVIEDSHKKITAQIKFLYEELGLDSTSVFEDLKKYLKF
LYPLA1 inh = LYPLA1 (human) inhibition in PME1 counter-screen; recombinant LYPLA1, FP-Rh probe fluorescence polarization; actives 0.16% (n = 320,000); AID 2174; inhibition, % at 5.9 µM; O75608;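 active = inhibition above the mean of all tested compounds plus 3 SD, set per campaign, cut at about 14% in these data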;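 note: inhibitors block serine hydrolase probe labeling of LYPLA1 so polarization falls; 0% = enzyme with DMSO and 100% = wells lacking LYPLA1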
MEX-5 binding = C. elegans MEX-5 TCR-2 RNA binding activity; actives 0.38% (n = 300,000); Q9XUB2; activity score (negative = inhibition of binding), % at 10 µM; MEX-5/FITC-TCR2 RNA binding, fluorescence polarization; hits give low values;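 active = inhibition past about -25% in most replicates, and total fluorescence under double the plate's negative control median, limit read from the data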;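 note: 0% = DMSO and -100% = 5 µM competing unlabeled TCR2 RNA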
PME-1 inh = blocks human protein phosphatase methylesterase 1 | Q9Y570 | recombinant PME-1, FP-Rh probe fluorescence polarization | inhibition, % at 5.9 µM | actives 0.53% (n = 320,000);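 active = inhibition above the campaign mean of all compounds plus 3 SD, cut at about 26% in these data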;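 note: competitive labeling of PME-1 active site by serine hydrolase directed probe; 0% = PME-1 with DMSO and 100% = wells lacking PME-1 enzyme; inhibitors block probe labeling so polarization falls and inhibition rises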
LYPLA2 inh = blocks human lysophospholipase 2, a PME1 counter-screen; O95372; recombinant LYPLA2, FP-Rh probe fluorescence polarization; inhibition, % at 5.9 µM; actives 0.38% (n = 320,000); AID 2177;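 active = inhibition above the screen-wide mean plus 3 SD, limit set per campaign, cut at about 26% in these data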;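 note: 0% = LYPLA2 with DMSO and 100% = wells lacking LYPLA2 enzyme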
Fam108B inh = Fam108B inhibition, counter-screen for RBBP9 inhibitors; recombinant Fam108B, FP-Rh probe fluorescence polarization; actives 0.33% (n = 300,000); inhibition, % at 9.51 µM;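 active = inhibition above the screen mean inhibition plus 3 SD, computed separately per campaign, cut at about 18% in these data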;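 note: inhibitors lower polarization as less probe binds the enzyme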
Fam108b confirm = Fam108b (mouse) hydrolase inhibition, confirmation assay. inhibition, % at 9.51 µM. recombinant Fam108b, FP-Rh probe fluorescence polarization. AID 1978. shares compounds with Fam108B inh. actives 44% (n = 930);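 active = inhibition above a limit from the primary screen, the mean over all compounds plus 3 SD, cut at about 19% in these data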;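 note: 0% = median of active Fam108b wells and 100% = catalytically dead S170A mutant; inhibitors free the probe so polarization falls as inhibition rises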
Fam108b ABPP HTS = inhibits mouse Fam108b in gel-based ABPP; recombinant Fam108b, fluorophosphonate probe; shares compounds with Fam108B inh; inhibition, % at 20 µM; actives 44% (n = 260); in the data active = inhibition above about 40%
* = called active by the depositor; . = no result shown; ! = not confirmed by another sample. Only some compounds are listed: those with a hit (about 1.6% of all), similar ones and a draw of the others.

SMILES	PREPL inhibitor	LYPLA1 inh	MEX-5 binding	PME-1 inh	LYPLA2 inh	Fam108B inh	Fam108b confirm	others
CCOc1ccc(NC(=O)Nc2cc(-c3ccccc3)sc2C(=O)OC)cc1	13	-11	-1	34*	16	22*	18
CC(=O)Nc1ccc(NC(=O)c2cccc(Oc3ccccc3)c2)cc1	-3	4	1	0	-4	1	.
COc1cc(/C=C2/C(=O)NN(c3cccc(C)c3)C2=O)cc([N+](=O)[O-])c1O	3	4	-27*	6	4	83*	6
CC(C)=C1SC(N2CCN(c3cccc(C(F)(F)F)c3)CC2)=NC1=O	13	-5	2	4	4	-2	.
Cc1ccc(C2CN=NC23CCc2ccccc2C3=O)cc1 (stereo not drawn)	-4	-1	0	1	0	-2	.
CCN(CC(=O)Nc1ccc(NC(C)=O)cc1)C(=O)C12CC3CC(CC(Cl)(C3)C1)C2	4	2	3	5	5	1	.
COc1ccc2nc(-n3c(O)c(C4=c5ccccc5=NC4=O)[nH]c3=S)sc2c1	12	-6	0	54*	2	37*	36*	Fam108b ABPP HTS=0
CC(C(=O)NCCSCc1cccc(Cl)c1)N(c1ccccc1)S(C)(=O)=O (stereo not drawn)	20	-2	-2	-1	3	8	.
Cc1cc(C)cc(NC(=S)Nc2ccc3cn[nH]c3c2)c1	-1	-3	2	2	4	1	.
COc1cc(OC)cc(C(=O)Oc2ccc(/C=N/Nc3nc4ccccc4s3)cc2OC)c1	6	-4	1	31*	-1	26*	12
O=C(Oc1c(Br)cc(Br)c2cccnc12)N1CCCCC1	3	-1	0	-7	-6	2	.
CC1(OC(=O)CCc2ccccc2)C(=O)C=C2C=C(C3CC3)OC=C2C1=O (stereo not drawn)	4	4	-19	9	4	4	.
CC1=NN(c2ccccc2)C(=O)/C1=C/c1c(O)n(-c2ccc(F)cc2)[nH]c1=O	19	0	-3	51*	5	46*	51*	Fam108b ABPP HTS=5
COc1cccc(C2CCCN2Cc2nc(CC3CC3)no2)c1 (stereo not drawn)	1	-6	1	-4	-9	-1	.
CC(NC(=O)Cc1ccccc1)C1COc2ccccc2O1 (stereo not drawn)	-3	2	2	1	5	125*	-1
O=C(c1ccc(OCCN2CCCCC2)cc1)c1c(-c2ccc(O)cc2)sc2cc(O)ccc12	27	-8	2	6	-1	21*	24*!
CCOC(=O)C1=C(SCC)c2cc3c(n2C1=O)CCCC3	12	2	.	8	0	23*	14
O=C1c2ccccc2C(=O)N1OS(=O)(=O)c1ccccc1	6	-2	0	-2	-3	29*	-18
O=C(CSc1ccccc1)N1CCC(N2CCC(C(=O)N3CCCC3)CC2)CC1	21	0	1	6	10	5	.
CCCOc1ccc(C2C3=C(Nc4nc(N)[nH]c(=O)c42)c2ccccc2C3=O)cc1 (stereo not drawn)	15	-14	1	13	-6	23*	19*
Clc1ccc(C2Nc3cccc4cccc(c34)N2)cc1	41	-5	-4	19	2	28*	22*
CN1CCN(CCCNC(=O)Nc2cccc3ccccc23)CC1	7	4	1	3	6	7	.
COc1cc(NC(=O)c2cccc(S(=O)(=O)N3CCCCC3)c2)cc(OC)c1OC	9	.	.	.	.	.	.
Brc1ccc(C2Nc3cccc4cccc(c34)N2)s1	8	-8	.	33*	1	42*	28*
CCOc1ccc(-c2c(C(=O)N/N=C/c3c[nH]c4ccccc34)nnn2-c2nonc2N)cc1	17	-11	3	21	4	19*	-4
SMILES	PREPL inhibitor	LYPLA1 inh	MEX-5 binding	PME-1 inh	LYPLA2 inh	Fam108B inh	Fam108b confirm	others
COc1ccc(-c2nc(N)n[nH]2)cc1	-3	-2	-1	8	-8	1	.
O=C(Cn1cnc2ccccc2c1=O)c1ccccc1	-3	1	-1	6	8	-4	.
O=C(CCCN1C(=O)c2cccc3cccc(c23)C1=O)NCc1ccco1	5	-2	3	8	0	1	.
Cc1cccc(C2Nc3cccc4cccc(c34)N2)c1	20	-4	-2	11	-5	13	.
O=C(NNC(=O)C1CCC1)c1ccc(Br)cc1	-6	-1	0	1	0	-1	.
O=C(CCl)Nc1nc(-c2ccco2)c(-c2ccco2)s1	14	-4	.	-7	-1	19*	7
CCOc1ccc2c(c1)[nH]c(=S)n2C	5	2	0	5	-2	0	.
O=[N+]([O-])c1ccc(Cl)c2c1C1C=CCC1C(c1ccccn1)N2 (stereo not drawn)	23	-4	-3	5	2	7	.
O=C(COc1ccc2c(c1)CCC2)Nc1ccccn1	6	1	2	-43	-4	-1	.
COc1cccc(C(=O)/C=C/Nc2ccc(S(=O)(=O)Nc3cccc(C(C)=O)c3)cc2)c1	-5	-20	-6	-3	-16	22*	-11
Oc1ccc(N=Cc2ccc(OCc3ccccc3)cc2)cc1	24	3	-2	27*	11	20*	0
O=C(CC1C(=O)N(c2ccc(F)cc2)C(=O)N1Cc1ccccn1)Nc1ccccc1 (stereo not drawn)	7	0	-1	-2	0	8	.
CCOC(=O)CSc1nc2c(sc(=S)n2-c2ccccc2OC)c(=O)n1Cc1ccco1	6	-3	-2	26	-4	19*	7
CC1C(=O)N2CCCc3cc(S(=O)(=O)N4CCCCC4)cc1c32 (stereo not drawn)	4	3	2	-6	1	-3	.
Cc1cc(NN=Cc2c(O)ccc3ccccc23)nc(-c2ccccc2O)n1	.	.	.	.	.	.	.	Fam108b ABPP HTS=95*
O=[N+]([O-])c1ccc(O)c(/C=N/NC(=S)Nc2ccc(Cl)cc2Cl)c1	7	5	0	10	-1	43*	48*
CCN1C/C(=C/c2sccc2C)c2nc3ccccc3c(C(=O)O)c2C1	14	2	-9	-2	-1	6	.
Cc1cccc(CCNC(=O)c2nnc(Cc3ccc(Cl)cc3)o2)c1	0	3	-1	5	7	0	.
COc1ccc(NS(=O)(=O)c2ccc(C)c(C(=O)NNC(=O)c3ccccc3O)c2)cc1	-1	-1	-7	0	-1	2	.
O=C1O/C(=C/c2ccccc2)c2ccccc21	-31	-2	-1	-7	5	1	.
COc1ccccc1Nc1ccc(NC(=O)c2cccc([N+](=O)[O-])c2C)cc1	26	-7	0	15	5	20*	-6
